# Assay results: article PMC7862700, “An all-to-all approach to the identification of sequence-specific readers for epigenetic DNA modifications on cytosine”
# Legend:
# Assay in all cases: DAPPL (digital affinity profiling via proximity ligation, sequencing); 10 mM Tris-HCl pH 7.5, 50 mM NaCl, 1 mM DTT, 4% glycerol, room temperature, 30 min; GST-TFs on glutathione beads, 16-mer random dsDNA library, 0.1% formaldehyde crosslink after washing; high values mean tight binding
# Settings in all cases: protein: recombinant; tags: N-terminal GST; dsDNA, one strand shown
# FLI1 = biological target: T1, FLI1 (Homo sapiens, UniProt Q01543 1-452)
# T1 sequence: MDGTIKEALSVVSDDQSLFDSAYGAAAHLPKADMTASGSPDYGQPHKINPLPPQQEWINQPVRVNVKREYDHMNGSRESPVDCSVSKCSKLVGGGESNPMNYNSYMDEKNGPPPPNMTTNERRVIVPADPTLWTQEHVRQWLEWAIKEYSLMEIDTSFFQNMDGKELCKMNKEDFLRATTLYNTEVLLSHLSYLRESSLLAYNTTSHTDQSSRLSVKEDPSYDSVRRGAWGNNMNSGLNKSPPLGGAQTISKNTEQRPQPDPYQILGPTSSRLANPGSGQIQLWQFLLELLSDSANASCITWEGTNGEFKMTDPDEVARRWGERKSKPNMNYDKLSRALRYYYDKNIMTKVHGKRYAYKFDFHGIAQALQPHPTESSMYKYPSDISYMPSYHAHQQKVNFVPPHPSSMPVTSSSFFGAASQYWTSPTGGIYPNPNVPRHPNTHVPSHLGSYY
# Summary of the method: (§1)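 Human transcription factors were made in yeast as GST fusions, captured on glutathione beads and barcoded with DNA. With a tag-only sample included, the pool was incubated with 200 nmole of a random double-stranded 16-mer DNA library in Tris/NaCl/DTT/glycerol buffer at room temperature for 30 min, then crosslinked with 0.1% formaldehyde after washing, ligated by proximity, amplified and sequenced. For binding signal, each hexamer's read frequency for a factor is divided by its frequency for the tag-only sample.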
# ELK1 = biological target: T2, ELK1 (Homo sapiens, UniProt P19419 1-428)
# T2 sequence: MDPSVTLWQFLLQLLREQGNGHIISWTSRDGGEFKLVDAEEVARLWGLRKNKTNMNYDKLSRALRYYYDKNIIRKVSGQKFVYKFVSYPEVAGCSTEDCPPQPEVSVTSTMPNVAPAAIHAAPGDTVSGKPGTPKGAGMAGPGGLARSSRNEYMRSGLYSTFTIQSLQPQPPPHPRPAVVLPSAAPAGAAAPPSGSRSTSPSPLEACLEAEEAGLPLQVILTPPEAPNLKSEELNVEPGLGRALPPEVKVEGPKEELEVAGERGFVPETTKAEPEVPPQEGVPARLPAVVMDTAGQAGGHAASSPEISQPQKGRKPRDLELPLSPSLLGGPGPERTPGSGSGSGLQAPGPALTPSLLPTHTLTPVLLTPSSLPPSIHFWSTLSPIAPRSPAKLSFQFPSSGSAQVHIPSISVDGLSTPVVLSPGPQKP
# Summary of the method: as §1
# GABPA = biological target: T3, GABPA (Homo sapiens, UniProt Q06546 1-454)
# T3 sequence: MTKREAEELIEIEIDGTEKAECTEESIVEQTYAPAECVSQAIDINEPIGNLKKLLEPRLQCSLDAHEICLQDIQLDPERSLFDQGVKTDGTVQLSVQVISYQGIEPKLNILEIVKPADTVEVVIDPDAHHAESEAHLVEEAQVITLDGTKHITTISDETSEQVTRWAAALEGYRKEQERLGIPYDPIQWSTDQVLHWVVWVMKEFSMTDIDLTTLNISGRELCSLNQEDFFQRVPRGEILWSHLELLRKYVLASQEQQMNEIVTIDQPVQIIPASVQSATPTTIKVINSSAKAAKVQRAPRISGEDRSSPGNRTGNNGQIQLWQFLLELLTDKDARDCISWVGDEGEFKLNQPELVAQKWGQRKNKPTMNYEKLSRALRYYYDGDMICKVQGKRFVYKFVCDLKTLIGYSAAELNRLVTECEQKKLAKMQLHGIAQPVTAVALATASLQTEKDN
# Summary of the method: as §1
# ERG = biological target: T4, ERG (Homo sapiens, UniProt P11308 1-479)
# T4 sequence: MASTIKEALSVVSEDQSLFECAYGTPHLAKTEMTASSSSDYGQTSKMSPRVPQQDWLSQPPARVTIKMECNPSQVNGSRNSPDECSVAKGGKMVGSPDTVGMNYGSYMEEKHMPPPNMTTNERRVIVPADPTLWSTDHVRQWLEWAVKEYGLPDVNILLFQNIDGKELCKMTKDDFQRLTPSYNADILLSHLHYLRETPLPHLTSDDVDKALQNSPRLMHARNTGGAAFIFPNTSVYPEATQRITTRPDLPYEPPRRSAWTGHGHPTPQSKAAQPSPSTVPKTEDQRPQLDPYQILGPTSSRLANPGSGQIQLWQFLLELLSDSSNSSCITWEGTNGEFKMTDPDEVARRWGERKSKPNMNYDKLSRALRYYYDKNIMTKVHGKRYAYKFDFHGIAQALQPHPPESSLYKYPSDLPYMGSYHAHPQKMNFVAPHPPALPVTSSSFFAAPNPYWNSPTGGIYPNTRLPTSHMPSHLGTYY
# Summary of the method: as §1
# ELF1 = ELF1 (Homo sapiens, UniProt P32519 1-619)
# Sequence of ELF1 (P32519 whole entry): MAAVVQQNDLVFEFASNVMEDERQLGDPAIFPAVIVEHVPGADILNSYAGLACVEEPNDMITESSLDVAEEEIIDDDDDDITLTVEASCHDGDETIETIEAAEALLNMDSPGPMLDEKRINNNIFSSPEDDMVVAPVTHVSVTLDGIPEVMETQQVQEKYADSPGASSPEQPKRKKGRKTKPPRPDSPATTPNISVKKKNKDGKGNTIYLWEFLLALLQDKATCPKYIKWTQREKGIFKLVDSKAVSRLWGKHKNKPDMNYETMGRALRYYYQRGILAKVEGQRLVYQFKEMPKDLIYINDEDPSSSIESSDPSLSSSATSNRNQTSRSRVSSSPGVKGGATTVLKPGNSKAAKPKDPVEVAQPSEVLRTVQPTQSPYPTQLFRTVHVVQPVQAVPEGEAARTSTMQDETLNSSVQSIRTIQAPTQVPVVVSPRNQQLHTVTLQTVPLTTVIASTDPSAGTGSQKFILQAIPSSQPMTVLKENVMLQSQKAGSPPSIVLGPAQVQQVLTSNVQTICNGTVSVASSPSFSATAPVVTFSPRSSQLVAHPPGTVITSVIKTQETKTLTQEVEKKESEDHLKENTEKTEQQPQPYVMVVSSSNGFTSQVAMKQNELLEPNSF
# Summary of the method: as §1
# EHF = biological target: T5, EHF (Homo sapiens, UniProt Q9NZC4 1-300)
# T5 sequence: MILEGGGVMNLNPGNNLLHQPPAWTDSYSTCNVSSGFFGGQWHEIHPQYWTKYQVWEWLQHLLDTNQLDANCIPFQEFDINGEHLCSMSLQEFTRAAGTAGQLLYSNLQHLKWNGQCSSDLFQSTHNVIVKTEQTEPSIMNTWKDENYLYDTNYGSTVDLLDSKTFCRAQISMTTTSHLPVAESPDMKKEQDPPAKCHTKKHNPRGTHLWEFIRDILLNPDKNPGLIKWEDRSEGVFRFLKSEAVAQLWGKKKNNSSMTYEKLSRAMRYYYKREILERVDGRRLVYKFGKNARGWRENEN
# Summary of the method: as §1
# SPI1 = SPI1 (Homo sapiens, UniProt P17947 1-270)
# Summary of the method: as §1
# SPIB = SPIB (Homo sapiens, UniProt Q01892 1-262)
# Sequence of SPIB (Q01892 whole entry): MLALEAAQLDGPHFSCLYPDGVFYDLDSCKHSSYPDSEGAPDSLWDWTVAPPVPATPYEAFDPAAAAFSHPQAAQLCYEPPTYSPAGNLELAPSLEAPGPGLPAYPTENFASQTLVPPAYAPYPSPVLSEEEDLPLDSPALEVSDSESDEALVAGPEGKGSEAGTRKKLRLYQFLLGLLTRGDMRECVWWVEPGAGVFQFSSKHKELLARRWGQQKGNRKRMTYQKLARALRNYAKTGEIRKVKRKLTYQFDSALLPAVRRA
# Summary of the method: as §1
# ELK3 = biological target: T6, ELK3 (Homo sapiens, UniProt P41970 1-407)
# T6 sequence: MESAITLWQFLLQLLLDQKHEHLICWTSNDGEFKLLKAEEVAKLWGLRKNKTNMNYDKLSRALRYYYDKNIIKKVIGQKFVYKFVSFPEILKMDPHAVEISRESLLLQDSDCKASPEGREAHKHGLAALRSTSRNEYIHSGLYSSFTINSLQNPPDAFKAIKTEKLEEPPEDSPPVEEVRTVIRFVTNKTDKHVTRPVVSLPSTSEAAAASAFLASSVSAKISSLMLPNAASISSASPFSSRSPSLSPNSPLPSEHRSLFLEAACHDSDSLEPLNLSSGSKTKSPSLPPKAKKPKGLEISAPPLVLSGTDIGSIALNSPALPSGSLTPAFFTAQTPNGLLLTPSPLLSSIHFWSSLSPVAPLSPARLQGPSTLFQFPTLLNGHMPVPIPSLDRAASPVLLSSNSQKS
# Summary of the method: as §1
sequence,measurement,setting,value
TCTGGC,binding signal,FLI1,"1.36 fold enrichment (6-mer frequency, TF over GST control)"
same,binding signal,ELK1,"1.26 fold enrichment (6-mer frequency, TF over GST control)"
same,binding signal,GABPA,"1.29 fold enrichment (6-mer frequency, TF over GST control)"
same,binding signal,ERG,"1.27 fold enrichment (6-mer frequency, TF over GST control)"
same,binding signal,ELF1,"1.14 fold enrichment (6-mer frequency, TF over GST control)"
same,binding signal,EHF,"1.22 fold enrichment (6-mer frequency, TF over GST control)"
same,binding signal,SPI1,"1.25 fold enrichment (6-mer frequency, TF over GST control)"
same,binding signal,SPIB,"1.09 fold enrichment (6-mer frequency, TF over GST control)"
same,binding signal,ELK3,"1.18 fold enrichment (6-mer frequency, TF over GST control)"
